The full list was thinned out, with hits kept by preference.
SF1 inhibitor: SF-1 (human) inhibition; CHO-K1 Gal4-SF-1 LBD luciferase reporter; Q13285; AID 525; inhibition, % at 10 µM; hit rate 0.55% among 65,000;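 active = inhibition above the mean inhibition of all tested compounds plus 3 SD, cut at about 48% in these data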
Target sequence (Q13285 whole entry, looked up, the tested form may be a part): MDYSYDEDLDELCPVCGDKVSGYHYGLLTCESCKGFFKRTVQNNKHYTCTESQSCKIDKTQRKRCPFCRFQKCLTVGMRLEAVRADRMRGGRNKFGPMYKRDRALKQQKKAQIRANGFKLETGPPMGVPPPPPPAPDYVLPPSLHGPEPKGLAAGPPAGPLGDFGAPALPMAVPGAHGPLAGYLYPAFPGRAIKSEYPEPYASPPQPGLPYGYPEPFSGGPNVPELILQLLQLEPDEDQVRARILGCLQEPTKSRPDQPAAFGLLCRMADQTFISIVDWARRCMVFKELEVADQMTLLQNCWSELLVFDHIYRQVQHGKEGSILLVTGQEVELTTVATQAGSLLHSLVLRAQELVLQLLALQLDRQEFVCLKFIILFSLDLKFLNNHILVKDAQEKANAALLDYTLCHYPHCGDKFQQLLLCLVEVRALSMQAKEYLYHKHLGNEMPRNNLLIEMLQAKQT
A number is an active result.

`Fc1ccc(Nc2nc(N3CCOCC3)c3ccccc3n2)cc1` gave SF1 inhibitor inactive.
For COCCCNc1oc(-c2ccccc2OC)nc1C#N the results were SF1 inhibitor inactive.
For CCOc1ccc(Nc2cc(C)nc(-n3nc(C)cc3C)n2)cc1 the results were SF1 inhibitor 64.9.
`O=S1(=O)Nc2c(ccc3cccnc23)-c2ccccc21` gave SF1 inhibitor 91.
For O=C(NCCn1ccc2ccccc21)c1ccc2c(c1)OCO2 the results were SF1 inhibitor inactive.
`O=C1c2ccccc2C(O)N1Cc1ccc2c(c1)OCO2` (configuration not stated) gave SF1 inhibitor inactive.
`CCC(=O)Nc1nc2ccc3nc(C)sc3c2s1` gave SF1 inhibitor inactive.
CCOC(=O)C1=C(Cn2cnc3ccccc32)NC(=O)NC1c1cc(C)ccc1C (configuration not stated) was read as SF1 inhibitor 59.3.
`CCN1CCN(CNC(=O)c2cnccn2)CC1` gave SF1 inhibitor inactive.
`Cc1ccc2cc3cc(C(=O)N(C)C4CCCCC4)oc3nc2c1` gave SF1 inhibitor inactive.
`CCOC(=O)c1cnc(-n2nc(C)cc2C)nc1NC(C)c1ccccc1` (configuration not stated) gave SF1 inhibitor 49.4.
C=C(C)Cn1c(C2CC(=O)N(c3ccccc3F)C2)nc2ccccc21 (configuration not stated) was read as SF1 inhibitor inactive.
`COc1ccc(-n2nnnc2SCC(=O)c2cc3ccccc3o2)cc1` gave SF1 inhibitor inactive.
`COc1cccc(-n2nc(C(=O)O)c3ccccc3c2=O)c1` gave SF1 inhibitor inactive.
Screening CCCCCn1c(SCCOCC)nc2c1c(=O)[nH]c(=O)n2C returned SF1 inhibitor inactive.
`COc1ccc([C@@H]2Sc3ccccc3N(CCN(C)C)C(=O)[C@@H]2OC(C)=O)cc1` gave SF1 inhibitor inactive.
Cc1ccc(Cn2c(CN3CC(C)OC(C)C3)nc3c2c(=O)n(C)c(=O)n3C)cc1 (configuration not stated) was read as SF1 inhibitor inactive.
Screening CC(C)c1nc2oc3c(N4CCNCC4)ncnc3c2c2c1CCC2 returned SF1 inhibitor inactive.
`CN(CC(=O)N1CCN(c2ccccc2)CC1)S(=O)(=O)c1cnc[nH]1` gave SF1 inhibitor inactive.
O=C(CN1C(=O)CSC1=O)Nc1ccc(F)c(F)c1F was read as SF1 inhibitor inactive.
For COC(=O)N(C)CCCC1(C)C(=O)N(C)c2ccc(O)cc21 (configuration not stated) the results were SF1 inhibitor inactive.
For CSC1=C(C#N)C(c2ccc(Cl)cc2)C2=C(CC(C)(C)CC2=O)N1 (configuration not stated) the results were SF1 inhibitor 52.
Screening CC(=O)c1c(C)[nH]c(C(=O)OCCCCN2C(=O)c3ccccc3C2=O)c1C returned SF1 inhibitor 84.3.
Screening O=C(NC12CC3CC(CC(C3)C1)C2)c1ccc(S(=O)(=O)N2CCOCC2)cc1 returned SF1 inhibitor inactive.
COc1ccccc1-n1nnnc1SCC(=O)Nc1cc(C)on1 was read as SF1 inhibitor inactive.
For CCCc1ccc(-c2ccc(F)c(N)c2)nc1 the results were SF1 inhibitor 60.1.
`CCCCCOc1ccc(CN2CCOCC2)cc1Cl` gave SF1 inhibitor inactive.
Screening Clc1ccc(-n2ncc3c(N4CCCC4)ncnc32)cc1 returned SF1 inhibitor 61.
For C=CCNC(=O)C(C#N)c1nc2ccccc2nc1N1CCN(Cc2ccccc2)CC1 (configuration not stated) the results were SF1 inhibitor inactive.
COc1ccc(C(c2sc3nc(C)nn3c2O)N2CCC3(CC2)OCCO3)cc1 (configuration not stated) was read as SF1 inhibitor inactive.
For O=C(Nc1ccc2c(c1)OCO2)c1c(F)cccc1F the results were SF1 inhibitor inactive.
For O=C(CCNc1ccccc1)c1ccc2c(c1)OCO2 the results were SF1 inhibitor inactive.
`Cc1cc(NO)nc(-c2ccc(Br)cc2)n1` gave SF1 inhibitor inactive.
`O=C(O)CCCCNS(=O)(=O)c1ccc(Cl)c(C(F)(F)F)c1` gave SF1 inhibitor inactive.
For CCOC(=O)c1cnc2c(-c3ccccc3)cnn2c1N the results were SF1 inhibitor inactive.
`CCOC(=O)c1cc2sccc2n1CCCN1C(=O)c2ccccc2C1=O` gave SF1 inhibitor inactive.
Screening CC(=O)N1CCc2cc3nc(C)cc(C)c3cc21 returned SF1 inhibitor inactive.
O=S(=O)(Nc1ccc2c(c1)nc1n2CCOC1)c1ccc(Cl)cc1 was read as SF1 inhibitor inactive.
For Clc1ccc2oc(-c3ccccn3)nc2c1 the results were SF1 inhibitor inactive.

Bioassay records (PubChem BioAssay)
